How the values were obtained:
Test in all cases: DAPPL (digital affinity profiling via proximity ligation, sequencing); 10 mM Tris-HCl pH 7.5, 50 mM NaCl, 1 mM DTT, 4% glycerol, room temperature, 30 min; GST-TFs on glutathione beads, 16-mer random dsDNA library, 0.1% formaldehyde crosslink after washing; high values mean tight binding
FEV = target: T1, FEV (Homo sapiens, UniProt Q99581 1-238); conditions: protein: recombinant; tags: N-terminal GST; dsDNA, one strand shown
T1 sequence: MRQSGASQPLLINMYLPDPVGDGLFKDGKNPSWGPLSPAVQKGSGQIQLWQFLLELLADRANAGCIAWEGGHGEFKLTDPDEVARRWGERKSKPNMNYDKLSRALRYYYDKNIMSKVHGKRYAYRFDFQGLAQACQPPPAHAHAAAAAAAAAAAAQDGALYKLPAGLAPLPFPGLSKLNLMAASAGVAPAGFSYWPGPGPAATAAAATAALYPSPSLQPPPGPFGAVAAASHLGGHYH
Outline: (§1)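 Yeast served to express human transcription factors as GST fusions, which were then captured on glutathione beads and labelled with DNA barcodes. Pooled with a tag-only sample, they were incubated with 200 nmole of a 16-mer random double-stranded DNA library for 30 min at room temperature in Tris/NaCl/DTT/glycerol buffer, washed, crosslinked with 0.1% formaldehyde, ligated by proximity, amplified by PCR and sequenced. Dividing each hexamer's read frequency for a factor by its frequency for the tag-only sample gives the binding signal.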

ETV5 = ETV5 (Homo sapiens, UniProt P41161 1-510); conditions: protein: recombinant; tags: N-terminal GST; dsDNA, one strand shown
Outline: as §1

HSF1 = HSF1 (Homo sapiens, UniProt Q00613 1-529); conditions: protein: recombinant; tags: N-terminal GST; chain copies: 3; dsDNA, one strand shown
Outline: as §1

SPIC = target: T2, SPIC (Homo sapiens, UniProt Q8N5J4 1-248); conditions: protein: recombinant; tags: N-terminal GST; dsDNA, one strand shown
T2 sequence: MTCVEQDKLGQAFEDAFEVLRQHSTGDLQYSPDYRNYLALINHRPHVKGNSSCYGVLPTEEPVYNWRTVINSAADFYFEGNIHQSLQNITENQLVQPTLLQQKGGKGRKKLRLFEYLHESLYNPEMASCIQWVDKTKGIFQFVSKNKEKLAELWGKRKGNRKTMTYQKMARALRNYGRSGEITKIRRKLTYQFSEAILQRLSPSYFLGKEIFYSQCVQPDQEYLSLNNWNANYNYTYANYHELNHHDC
Outline: as §1

ELF4 = ELF4 (Homo sapiens, UniProt Q99607 1-663); conditions: protein: recombinant; tags: N-terminal GST; dsDNA, one strand shown
Outline: as §1

ELK4 = target: T3, ELK4 (Homo sapiens, UniProt P28324-2 1-405); conditions: protein: recombinant; tags: N-terminal GST; dsDNA, one strand shown
T3 sequence: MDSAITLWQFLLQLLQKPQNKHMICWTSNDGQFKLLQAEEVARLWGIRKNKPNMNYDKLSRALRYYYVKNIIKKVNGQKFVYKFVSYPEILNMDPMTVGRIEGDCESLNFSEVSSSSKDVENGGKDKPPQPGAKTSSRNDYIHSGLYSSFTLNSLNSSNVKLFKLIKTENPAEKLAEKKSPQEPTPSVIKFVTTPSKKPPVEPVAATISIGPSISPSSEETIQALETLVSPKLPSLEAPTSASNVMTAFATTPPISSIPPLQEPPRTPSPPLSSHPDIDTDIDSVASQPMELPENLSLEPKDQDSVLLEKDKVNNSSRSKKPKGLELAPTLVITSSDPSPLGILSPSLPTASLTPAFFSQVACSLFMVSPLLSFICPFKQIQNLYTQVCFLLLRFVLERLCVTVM
Outline: as §1

ETV2 = target: T4, ETV2 (Homo sapiens, UniProt O00321 1-342); conditions: protein: recombinant; tags: N-terminal GST; dsDNA, one strand shown
T4 sequence: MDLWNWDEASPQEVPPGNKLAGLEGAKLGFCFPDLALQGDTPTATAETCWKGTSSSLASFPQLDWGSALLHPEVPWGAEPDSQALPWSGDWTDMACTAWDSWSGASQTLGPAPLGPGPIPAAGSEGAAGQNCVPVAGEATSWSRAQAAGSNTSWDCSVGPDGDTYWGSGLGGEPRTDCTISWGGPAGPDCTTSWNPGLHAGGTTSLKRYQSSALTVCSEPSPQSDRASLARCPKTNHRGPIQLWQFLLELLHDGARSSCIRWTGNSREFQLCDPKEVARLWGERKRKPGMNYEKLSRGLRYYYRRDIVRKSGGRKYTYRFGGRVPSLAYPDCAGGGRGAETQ
Outline: as §1

ELF3 = target: T5, ELF3 (Homo sapiens, UniProt P78545 1-371); conditions: protein: recombinant; tags: N-terminal GST; dsDNA, one strand shown
T5 sequence: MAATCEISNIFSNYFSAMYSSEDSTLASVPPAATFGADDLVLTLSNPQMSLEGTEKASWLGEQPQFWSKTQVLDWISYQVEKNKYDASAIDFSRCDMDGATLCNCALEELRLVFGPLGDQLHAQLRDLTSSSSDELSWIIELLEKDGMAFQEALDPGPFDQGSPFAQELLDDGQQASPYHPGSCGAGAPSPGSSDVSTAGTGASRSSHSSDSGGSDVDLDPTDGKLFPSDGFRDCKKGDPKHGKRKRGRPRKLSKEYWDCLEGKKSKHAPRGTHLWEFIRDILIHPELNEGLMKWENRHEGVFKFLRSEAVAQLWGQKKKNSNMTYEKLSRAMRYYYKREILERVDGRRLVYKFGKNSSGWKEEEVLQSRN
Outline: as §1

CRX = CRX (Homo sapiens, UniProt O43186 1-299); conditions: protein: recombinant; tags: N-terminal GST; dsDNA, one strand shown
Outline: as §1

ETV1 = ETV1 (Homo sapiens, UniProt P50549 1-477); conditions: protein: recombinant; tags: N-terminal GST; dsDNA, one strand shown
Outline: as §1

ERF = target: T6, ERF (Homo sapiens, UniProt P50548 1-548); conditions: protein: recombinant; tags: N-terminal GST; dsDNA, one strand shown
T6 sequence: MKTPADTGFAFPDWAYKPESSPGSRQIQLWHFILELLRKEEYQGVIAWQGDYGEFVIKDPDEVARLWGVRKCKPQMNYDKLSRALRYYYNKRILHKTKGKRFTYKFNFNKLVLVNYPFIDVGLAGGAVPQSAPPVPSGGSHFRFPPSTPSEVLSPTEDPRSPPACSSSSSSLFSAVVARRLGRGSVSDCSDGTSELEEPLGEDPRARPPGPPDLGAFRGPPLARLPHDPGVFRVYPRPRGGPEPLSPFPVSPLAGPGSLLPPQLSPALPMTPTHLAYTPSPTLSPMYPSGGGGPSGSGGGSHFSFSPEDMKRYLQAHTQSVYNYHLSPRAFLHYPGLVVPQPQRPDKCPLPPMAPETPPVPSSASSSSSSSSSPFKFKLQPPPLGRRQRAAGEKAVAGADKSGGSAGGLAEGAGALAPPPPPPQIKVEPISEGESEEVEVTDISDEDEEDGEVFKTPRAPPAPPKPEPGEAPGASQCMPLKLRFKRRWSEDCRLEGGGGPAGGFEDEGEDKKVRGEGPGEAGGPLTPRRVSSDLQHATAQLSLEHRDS
Outline: as §1

ETV3L = target: T7, ETV3L (Homo sapiens, UniProt Q6ZN32 1-361); conditions: protein: recombinant; tags: N-terminal GST; dsDNA, one strand shown
T7 sequence: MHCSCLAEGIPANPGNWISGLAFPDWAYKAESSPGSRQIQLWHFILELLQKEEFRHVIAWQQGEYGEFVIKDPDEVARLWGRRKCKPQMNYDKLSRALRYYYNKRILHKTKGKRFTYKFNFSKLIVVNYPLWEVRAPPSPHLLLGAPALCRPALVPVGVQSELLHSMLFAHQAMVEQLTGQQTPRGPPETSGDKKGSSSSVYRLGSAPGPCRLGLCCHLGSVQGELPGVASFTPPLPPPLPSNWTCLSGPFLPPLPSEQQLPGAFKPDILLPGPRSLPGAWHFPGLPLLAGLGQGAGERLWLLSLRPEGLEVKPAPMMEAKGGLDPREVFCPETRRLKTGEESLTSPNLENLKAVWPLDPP
Outline: as §1

ETS2 = target: T8, ETS2 (Homo sapiens, UniProt P15036 1-469); conditions: protein: recombinant; tags: N-terminal GST; dsDNA, one strand shown
T8 sequence: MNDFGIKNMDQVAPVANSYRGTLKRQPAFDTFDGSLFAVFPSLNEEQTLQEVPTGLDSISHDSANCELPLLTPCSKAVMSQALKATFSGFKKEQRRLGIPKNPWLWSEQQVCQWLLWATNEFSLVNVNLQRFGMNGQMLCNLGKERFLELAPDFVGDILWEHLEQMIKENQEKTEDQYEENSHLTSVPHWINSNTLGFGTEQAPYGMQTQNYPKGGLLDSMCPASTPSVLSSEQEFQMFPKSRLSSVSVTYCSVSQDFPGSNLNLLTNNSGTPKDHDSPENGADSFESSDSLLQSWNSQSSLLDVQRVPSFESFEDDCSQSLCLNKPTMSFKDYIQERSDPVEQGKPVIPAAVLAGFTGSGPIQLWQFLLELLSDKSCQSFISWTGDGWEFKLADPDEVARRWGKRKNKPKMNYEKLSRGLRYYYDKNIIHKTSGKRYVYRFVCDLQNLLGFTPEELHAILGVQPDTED
Outline: as §1

SPDEF = target: T9, SPDEF (Homo sapiens, UniProt O95238 1-335); conditions: protein: recombinant; tags: N-terminal GST; dsDNA, one strand shown
T9 sequence: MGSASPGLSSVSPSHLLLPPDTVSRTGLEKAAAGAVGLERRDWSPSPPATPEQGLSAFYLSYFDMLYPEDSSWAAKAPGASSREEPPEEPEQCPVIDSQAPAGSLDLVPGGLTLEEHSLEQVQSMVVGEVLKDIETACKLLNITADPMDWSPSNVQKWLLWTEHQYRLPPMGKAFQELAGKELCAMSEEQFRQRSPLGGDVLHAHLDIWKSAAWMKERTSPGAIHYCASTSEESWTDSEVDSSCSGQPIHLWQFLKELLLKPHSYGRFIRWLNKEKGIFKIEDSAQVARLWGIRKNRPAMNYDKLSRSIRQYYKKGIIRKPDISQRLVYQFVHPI
Outline: as §1

ETV7 = target: T10, ETV7 (Homo sapiens, UniProt Q9Y603 1-341); conditions: protein: recombinant; tags: N-terminal GST; dsDNA, one strand shown
T10 sequence: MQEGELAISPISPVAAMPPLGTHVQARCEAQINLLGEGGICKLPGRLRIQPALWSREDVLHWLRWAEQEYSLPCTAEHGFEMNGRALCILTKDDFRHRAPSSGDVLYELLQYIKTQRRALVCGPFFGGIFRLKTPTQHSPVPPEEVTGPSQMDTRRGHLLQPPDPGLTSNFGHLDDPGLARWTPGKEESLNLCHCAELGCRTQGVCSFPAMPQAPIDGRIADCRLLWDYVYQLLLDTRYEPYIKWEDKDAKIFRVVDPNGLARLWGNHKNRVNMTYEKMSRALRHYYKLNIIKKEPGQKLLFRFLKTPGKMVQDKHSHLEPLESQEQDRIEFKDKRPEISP
Outline: as §1

ETV3 = target: T11, ETV3 (Homo sapiens, UniProt P41162-2 1-143); conditions: protein: recombinant; tags: N-terminal GST; dsDNA, one strand shown
T11 sequence: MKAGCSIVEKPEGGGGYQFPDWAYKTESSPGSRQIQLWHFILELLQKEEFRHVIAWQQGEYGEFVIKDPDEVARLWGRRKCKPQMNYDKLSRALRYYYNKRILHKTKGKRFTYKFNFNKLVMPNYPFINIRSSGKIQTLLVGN
Outline: as §1

ELF5 = target: T12, ELF5 (Homo sapiens, UniProt Q9UKW6-2 1-255); conditions: protein: recombinant; tags: N-terminal GST; dsDNA, one strand shown
T12 sequence: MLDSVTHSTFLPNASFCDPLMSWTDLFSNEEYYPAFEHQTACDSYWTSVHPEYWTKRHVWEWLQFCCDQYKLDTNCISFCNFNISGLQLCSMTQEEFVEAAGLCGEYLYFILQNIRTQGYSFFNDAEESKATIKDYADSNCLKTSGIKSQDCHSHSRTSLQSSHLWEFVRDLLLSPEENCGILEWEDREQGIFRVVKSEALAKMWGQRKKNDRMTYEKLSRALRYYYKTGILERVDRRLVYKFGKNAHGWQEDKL
Outline: as §1

ETV6 = ETV6 (Homo sapiens, UniProt P41212 1-452); conditions: protein: recombinant; tags: N-terminal GST; dsDNA, one strand shown
Outline: as §1

CRX, sequence (O43186 whole entry): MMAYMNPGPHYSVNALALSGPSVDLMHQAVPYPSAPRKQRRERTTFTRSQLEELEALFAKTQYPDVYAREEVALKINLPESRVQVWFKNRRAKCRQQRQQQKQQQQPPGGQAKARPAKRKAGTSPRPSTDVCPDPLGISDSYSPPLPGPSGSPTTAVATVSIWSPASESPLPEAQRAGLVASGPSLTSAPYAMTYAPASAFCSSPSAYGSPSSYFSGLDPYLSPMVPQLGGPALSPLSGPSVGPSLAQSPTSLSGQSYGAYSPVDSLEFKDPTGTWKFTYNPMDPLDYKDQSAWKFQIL
ELF4, sequence (Q99607 whole entry): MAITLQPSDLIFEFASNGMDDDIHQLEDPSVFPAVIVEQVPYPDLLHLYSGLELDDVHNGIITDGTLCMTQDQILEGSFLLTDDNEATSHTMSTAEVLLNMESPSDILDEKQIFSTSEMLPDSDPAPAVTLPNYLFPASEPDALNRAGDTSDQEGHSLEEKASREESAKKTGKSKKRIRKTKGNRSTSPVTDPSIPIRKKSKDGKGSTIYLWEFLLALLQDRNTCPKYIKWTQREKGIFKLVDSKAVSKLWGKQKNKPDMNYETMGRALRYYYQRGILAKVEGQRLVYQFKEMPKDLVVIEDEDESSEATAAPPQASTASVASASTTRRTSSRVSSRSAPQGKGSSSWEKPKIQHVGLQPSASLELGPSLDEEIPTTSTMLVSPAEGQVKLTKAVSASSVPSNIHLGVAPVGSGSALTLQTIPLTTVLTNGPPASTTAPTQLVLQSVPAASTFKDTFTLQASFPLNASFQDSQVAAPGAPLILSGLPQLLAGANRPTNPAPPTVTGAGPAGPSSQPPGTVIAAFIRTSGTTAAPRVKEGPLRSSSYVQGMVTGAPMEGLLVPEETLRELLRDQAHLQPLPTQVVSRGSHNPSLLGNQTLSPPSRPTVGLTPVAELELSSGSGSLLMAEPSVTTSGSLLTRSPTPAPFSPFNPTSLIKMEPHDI
ETV5, sequence (P41161 whole entry): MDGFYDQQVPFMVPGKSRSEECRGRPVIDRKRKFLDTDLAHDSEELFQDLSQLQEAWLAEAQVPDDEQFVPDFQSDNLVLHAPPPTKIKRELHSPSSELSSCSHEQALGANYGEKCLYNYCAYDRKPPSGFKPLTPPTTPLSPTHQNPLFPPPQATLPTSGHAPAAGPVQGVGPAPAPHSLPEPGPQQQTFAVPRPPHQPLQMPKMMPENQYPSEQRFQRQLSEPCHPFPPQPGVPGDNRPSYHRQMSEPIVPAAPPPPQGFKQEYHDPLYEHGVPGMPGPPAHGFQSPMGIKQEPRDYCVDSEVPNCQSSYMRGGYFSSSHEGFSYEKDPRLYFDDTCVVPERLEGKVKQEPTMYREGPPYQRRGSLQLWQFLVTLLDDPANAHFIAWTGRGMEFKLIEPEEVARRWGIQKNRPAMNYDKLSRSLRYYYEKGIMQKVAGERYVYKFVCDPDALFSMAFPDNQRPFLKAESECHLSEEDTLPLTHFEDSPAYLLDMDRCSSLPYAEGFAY
HSF1, sequence (Q00613 whole entry): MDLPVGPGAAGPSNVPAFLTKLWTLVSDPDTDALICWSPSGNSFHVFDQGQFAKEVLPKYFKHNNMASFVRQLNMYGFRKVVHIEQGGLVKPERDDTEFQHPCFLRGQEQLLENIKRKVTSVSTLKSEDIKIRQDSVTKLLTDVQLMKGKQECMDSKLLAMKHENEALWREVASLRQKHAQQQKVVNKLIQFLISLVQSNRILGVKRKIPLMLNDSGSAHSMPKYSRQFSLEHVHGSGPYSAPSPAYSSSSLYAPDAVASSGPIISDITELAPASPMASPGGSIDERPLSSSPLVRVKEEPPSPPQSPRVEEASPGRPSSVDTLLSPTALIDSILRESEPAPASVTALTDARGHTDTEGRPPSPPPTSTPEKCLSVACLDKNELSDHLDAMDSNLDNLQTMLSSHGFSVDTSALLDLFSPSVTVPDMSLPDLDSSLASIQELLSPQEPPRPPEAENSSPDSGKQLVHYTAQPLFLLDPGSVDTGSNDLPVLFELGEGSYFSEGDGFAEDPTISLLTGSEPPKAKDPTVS
ETV1, sequence (P50549 whole entry): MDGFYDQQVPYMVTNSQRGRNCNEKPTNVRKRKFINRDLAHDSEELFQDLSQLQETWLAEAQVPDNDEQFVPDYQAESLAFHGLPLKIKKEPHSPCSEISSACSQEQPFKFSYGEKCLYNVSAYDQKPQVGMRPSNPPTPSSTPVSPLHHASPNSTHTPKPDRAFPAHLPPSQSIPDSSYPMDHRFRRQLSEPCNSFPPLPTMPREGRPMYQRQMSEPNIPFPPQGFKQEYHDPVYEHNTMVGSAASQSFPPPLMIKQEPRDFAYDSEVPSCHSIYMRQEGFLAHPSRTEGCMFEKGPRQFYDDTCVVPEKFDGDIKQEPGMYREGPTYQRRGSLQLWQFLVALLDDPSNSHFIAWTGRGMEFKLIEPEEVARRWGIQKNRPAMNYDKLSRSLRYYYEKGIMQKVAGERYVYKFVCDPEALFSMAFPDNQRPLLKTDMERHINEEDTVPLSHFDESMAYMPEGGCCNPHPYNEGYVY
ETV6, sequence (P41212 whole entry): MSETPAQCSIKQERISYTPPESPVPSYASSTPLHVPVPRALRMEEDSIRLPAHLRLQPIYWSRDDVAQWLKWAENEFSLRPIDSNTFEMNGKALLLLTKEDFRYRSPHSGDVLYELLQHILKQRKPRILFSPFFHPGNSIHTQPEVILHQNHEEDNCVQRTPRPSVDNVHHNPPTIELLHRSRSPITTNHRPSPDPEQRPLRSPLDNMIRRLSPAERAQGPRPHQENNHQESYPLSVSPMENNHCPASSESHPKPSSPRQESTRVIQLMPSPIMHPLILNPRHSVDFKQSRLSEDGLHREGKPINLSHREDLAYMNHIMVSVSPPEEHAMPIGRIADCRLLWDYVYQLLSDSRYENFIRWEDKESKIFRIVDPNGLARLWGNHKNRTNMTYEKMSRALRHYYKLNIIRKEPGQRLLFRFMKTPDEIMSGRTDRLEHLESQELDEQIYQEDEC

Sequence | binding signal (FEV) | binding signal (ETV5) | binding signal (HSF1) | binding signal (SPIC) | binding signal (ELF4) | binding signal (ELK4) | binding signal (ETV2) | binding signal (ELF3) | binding signal (CRX) | binding signal (ETV1) | binding signal (ERF) | binding signal (ETV3L) | binding signal (ETS2) | binding signal (SPDEF) | binding signal (ETV7) | binding signal (ETV3) | binding signal (ELF5) | binding signal (ETV6)
TACTGA | 1.03 fold enrichment (6-mer frequency, TF over GST control) | 1.13 fold enrichment (6-mer frequency, TF over GST control) | 1.07 fold enrichment (6-mer frequency, TF over GST control) | 1.03 fold enrichment (6-mer frequency, TF over GST control) | 1.11 fold enrichment (6-mer frequency, TF over GST control) | 1.32 fold enrichment (6-mer frequency, TF over GST control) | 1.12 fold enrichment (6-mer frequency, TF over GST control) | 1.2 fold enrichment (6-mer frequency, TF over GST control) | 1.2 fold enrichment (6-mer frequency, TF over GST control) | 1.02 fold enrichment (6-mer frequency, TF over GST control) | 1.17 fold enrichment (6-mer frequency, TF over GST control) | 1.13 fold enrichment (6-mer frequency, TF over GST control) | 1.1 fold enrichment (6-mer frequency, TF over GST control) | 1.14 fold enrichment (6-mer frequency, TF over GST control) | 1.01 fold enrichment (6-mer frequency, TF over GST control) | 1.11 fold enrichment (6-mer frequency, TF over GST control) |  | 
AATCGC | 1.08 fold enrichment (6-mer frequency, TF over GST control) | 1.03 fold enrichment (6-mer frequency, TF over GST control) | 1.3 fold enrichment (6-mer frequency, TF over GST control) | 1.08 fold enrichment (6-mer frequency, TF over GST control) | 1.14 fold enrichment (6-mer frequency, TF over GST control) | 1.08 fold enrichment (6-mer frequency, TF over GST control) | 1.04 fold enrichment (6-mer frequency, TF over GST control) | 1.08 fold enrichment (6-mer frequency, TF over GST control) | 1.62 fold enrichment (6-mer frequency, TF over GST control) | 1.15 fold enrichment (6-mer frequency, TF over GST control) | 1.01 fold enrichment (6-mer frequency, TF over GST control) | 1.05 fold enrichment (6-mer frequency, TF over GST control) | 1.17 fold enrichment (6-mer frequency, TF over GST control) |  | 1.07 fold enrichment (6-mer frequency, TF over GST control) | 1.08 fold enrichment (6-mer frequency, TF over GST control) | 1.1 fold enrichment (6-mer frequency, TF over GST control) | 1.17 fold enrichment (6-mer frequency, TF over GST control)
